According to the supplement of paper PMC4894684:
Values joined by “and” are separate entries in the source; they are usually repeats but may differ in a detail not shown here. Equal entries are not always repeated. Structures can show the parent of a compound that is named as a salt. ± gives the standard deviation of the averaged measurements. Among all 1,000 compounds or so, about 15 (2%) showed an effect of 50% or more. This excerpt belongs to a sample that is enriched for strong results.

test system: HFF; assay: uninfected host cell viability relative to vehicle control; higher = less host cell toxicity; conditions: 5 µM; 72 h; oxygen 21 %

Row | Structure (SMILES) | uninfected host cell viability
1 | NC(=O)N1C(=O)/C(=C(\O)c2cccs2)c2cc(Cl)ccc21 [Tenidap] | 89.1 ± 2%
2 | CC(=O)NCCc1c(Cc2ccccc2)[nH]c2ccccc12 [Luzindole] | 101 ± 4.8%
3 | Cc1cc(NC(=O)Nc2ccc(N(C)C)cc2)c2cc(F)cc(F)c2n1 | 85.86 ± 0.3%
4 | CN(CC[C@@H](Oc1ccc(-c2ccccc2)cc1)c1ccc(F)cc1)CC(=O)O [ALX 5407 hydrochloride] | 89.7 ± 7.4%
5 | CC(C)Oc1cccc(-n2c(CCc3c[nH]c4ccc(Br)cc34)nc3ccccc3c2=O)c1 | 92.8 ± 5.5%
6 | CC(Oc1ccc(O)cc1)(P(=O)(O)O)P(=O)(O)O | 95.3 ± 1.8%
7 | CCCCCCCCc1ccc(-c2ccc(C(=O)O)cc2)cc1 | 85.5 ± 5%
8 | CCc1ccc(OCc2ccccc2C(=O)Nc2ccc3nc(C)cc(N)c3c2)cc1 | 15 ± 0.61%
9 | CCCCCCNC(=O)Nc1ccc(S(=O)(=O)Nc2ccc(CCNC[C@H](O)COc3ccc(O)cc3)cc2)cc1 | 83.4 ± 2.5%
10 | O=C(O)COc1cccc(-c2ocnc2-c2nc(-c3ccccc3)c(-c3ccccc3)o2)c1 | 105 ± 3.5%
11 | N[C@@H](Cn1ccc(=O)n(Cc2ccccc2C(=O)O)c1=O)C(=O)O | 84.8% and 85.7%
12 | O=c1oc(-c2ccc(C(F)(F)F)cc2)nn1Cc1cc(Cl)ccc1O | 95.1 ± 1%
13 | CCCCCCCCCCCCCCCC(=O)C(F)(F)F | 91.66 ± 0.55%
14 | CCCCNC(=O)[C@@H]1Cc2ccccc2N1C(=O)[C@@H](N)CC [Butabindide oxalate] | 88.3 ± 5.3%
15 | COc1ccccc1C1(O)CCN(CCCn2c3ccccc3c3ccccc32)CC1 [NNC 05-2090 hydrochloride] | 81.9 ± 1.6%
16 | CNC(=O)[C@H]1O[C@@H](n2cnc3c(NCc4cccc(I)c4)ncnc32)[C@H](O)[C@@H]1O | 80.94 ± 0.44%
17 | Cn1cc(C2=C(c3ccc(Cl)cc3Cl)C(=O)NC2=O)c2ccccc21 | 72.6 ± 4.2%
18 | COc1ccc(C(=O)Nc2sc3c(c2C(N)=O)CCCC3)cc1OC | 80.1 ± 2.9%
19 | O=C1NN(C(=O)Nc2ccc(Br)cc2)[C@@H](c2ccccc2)[C@@H]1c1ccccc1 | 91.67 ± 0.67%
20 | COc1ccc(OC)c2c(=S)c3ccccc3[nH]c12 | 76.9 ± 3.1%
21 | C=C1/C(=C\C=C2/CCC[C@]3(C)[C@@H]([C@H](C)/C=C/[C@@H](O)C4CC4)CC[C@@H]23)C[C@@H](O)C[C@@H]1O [Calcipotriol] | 83.9 ± 3.1%
22 | N[C@@H](Cc1cc(CP(=O)(O)O)cc(-c2ccccc2Cl)c1)C(=O)O | 88.9 ± 6%
23 | CCOC(=O)c1c(C)[nH]c2ccc3c(c12)CN1CCc2cc(OC)ccc2C1O3 (stereo not given) | 96.1 ± 2.8%
24 | CCN(CC)CCCCC1CCN(CC(=O)N2c3ccccc3C(=O)Nc3cccnc32)CC1 | 89.2 ± 4.3%

Row | Structure (SMILES) | uninfected host cell viability
25 | CCCCC/N=c1\ccn(Cc2ccccc2)c2ccccc12 | 83.1 ± 2.5%
26 | Cc1ccc(NC2=CC(=O)c3sc(C)nc3C2=O)cc1 [Ryuvidine] | 16.8 ± 0.66%
27 | O=C1C(Cl)=C(NCCN2CCOCC2)C(=O)c2ncccc21 | 34.44 ± 0.16%
28 | O=C(O)CC/C=C\C[C@H]1CO[C@@H](c2ccccc2Cl)O[C@H]1c1ccccc1O | 98.6 ± 1.1%
29 | CCOC(=O)c1ccc(OC(=O)CCCCCNC(=N)N)cc1 [Gabexate mesylate] | 89.8 ± 11%
30 | COc1cc2c(Nc3ccc(NC(=O)c4ccccc4)cc3)ncnc2cc1OCCCN1CCOCC1 | 64.74 ± 0.56%
31 | CC[C@H](CO)Nc1nc(Nc2cccc(-c3ccccn3)c2)c2ncn(C(C)C)c2n1 [(R)-DRF053 dihydrochloride] | 84.1 ± 1.9%
32 | CN(Cc1ccccc1)C(=O)[C@H](Cc1ccc2ccccc2c1)NC(=O)[C@@H]1CCCN1C(=O)Nc1ccccc1[N+](=O)[O-] | 87.6 ± 1.8%
33 | N[C@@H](CC(=O)Nc1ccc(Oc2cc(F)c(F)cc2Br)cc1)C(=O)O | 95 ± 0.96%
34 | COc1ccc([C@@H]2CNC(=O)C2)cc1OC1CCCC1 [(R)-(-)-Rolipram] | 82.9 ± 1%
35 | Nc1nc2c(ccc3ccccc32)s1 | 77.6 ± 1.3%
36 | C=C1C(=O)O[C@@H]2/C=C(\C)CC/C=C(\C)CC[C@@H]12 [Costunolide] | 114 ± 2.7%
37 | COC(=O)C1=C(C)NC(C)=C([N+](=O)[O-])[C@H]1c1ccccc1C(F)(F)F | 68.2 ± 1.7%
38 | Nc1nc2c(nc(Br)n2[C@@H]2O[C@@H]3COP(=O)(O)O[C@H]3[C@H]2O)c(=O)[nH]1 [8-Bromo-cGMP, sodium salt] | 89.8 ± 1.7%
39 | COc1cc(CNC(=O)CCCC/C=C/C(C)C)ccc1O [(E)-Capsaicin] | 88.13 ± 0.59%
40 | O=C(NCCCN1CCCCCC1)C(c1ccccc1)C1CCCCC1 (stereo not given) | 88.8 ± 4.6%
41 | CN1CCC(Nc2ncc3ncnc(Nc4ccc(F)c(Cl)c4)c3n2)CC1 [BIBX 1382 dihydrochloride] | 80.7 ± 2.1%
42 | Cc1cc(/C(=C/Nc2ccc(Cl)cc2)C(=O)Nc2ccc(Cl)cc2)on1 | 86.9 ± 4.8%
43 | N=C(CC(O)COc1ccccc1-c1ccccc1)N1CCCCC1 (stereo not given) | 89.4 ± 2.9%
44 | O=c1cc(N2CCNCC2)oc2c(-c3ccccc3)cccc12 | 87.4 ± 1.8%
45 | O=c1cc(N2CCOCC2)oc2c1ccc1ccccc12 | 82.9 ± 0.9%
46 | NC(=O)CCCCn1ccc(NC(N)=NCC(F)(F)F)n1 | 85.9 ± 2.3%
47 | Cc1c(C(=O)NN2CCOCC2)nn(-c2ccc(Cl)cc2Cl)c1-c1ccc(I)cc1 | 90.8 ± 2.4%
48 | C1CCC2(CC1)CCNCC2 [4,4-Pentamethylenepiperidine hydrochloride] | 84.79 ± 0.68%

Row | Structure (SMILES) | uninfected host cell viability
49 | CN(C)CCCn1cc(C2=C(c3c[nH]c4ccccc34)C(=O)NC2=O)c2ccccc21 | 62.3 ± 1.5%
50 | CCCCCCCCCCCCCCCC(=O)O[C@H](CC(=O)O)C[N+](C)(C)C (racemic) [(±)-Palmitoylcarnitine chloride] | 89.8 ± 4.6%
51 | c1ccc2oc(C3=NCCN3)cc2c1 [2-BFI hydrochloride] | 84.5 ± 0.93%
52 | c1cc2c3c(c1)c1c(n3CCNC2)CCCC1 [WAY 629 hydrochloride] | 89.6 ± 5.6%
53 | c1ccc(C(O[C@@H]2CCCN(CCc3ccc4c(c3)OCO4)C2)c2ccccc2)cc1 [Zamifenacin fumarate] | 90.5 ± 1%
54 | N#Cc1ccccc1OCC(O)CNCCNC(=O)Nc1ccccc1 (stereo not given) | 86.9 ± 1.3%
55 | N[C@@H](C(=O)O)c1ccc(C(=O)O)c(C(=O)O)c1 | 89 ± 7.8%
56 | CCC(NC(C)C)C(O)c1ccc(O)c2[nH]c(=O)ccc12 (stereo not given) [Procaterol hydrochloride] | 87.5 ± 1.7%
57 | Cc1ccc(/C=C2\CNC/C(=C\c3ccc(C)cc3)C2=O)cc1 | 34.4 ± 5.5%
58 | CC(C)c1ccc(C(=O)c2cccs2)c(SCCCCCCCCN(C)C)n1 | 74.54 ± 0.56%
59 | O=C1c2ccccc2S(=O)(=O)N1CCCCN1CCN(c2ncccn2)CC1 [Ipsapirone] | 87.04 ± 0.35%
60 | O=C(Nc1cc(C(F)(F)F)cc(C(F)(F)F)c1)c1cc(Cl)ccc1O | 46.8 ± 2.5%
61 | COCCNC(=O)COc1ccc(OCCNC[C@H](O)COc2ccccc2)cc1 [ZD 7114 hydrochloride] | 83.8 ± 2.3%
62 | O=C(O)c1c(Sc2ccccc2)c2cc(Cl)ccc2n1Cc1ccc(Cl)cc1 | 93.9 ± 8.2%
63 | COc1ccc(-c2nc(C(=O)N3CCN(C)CC3)sc2-c2ccc(OC)cc2)cc1 | 81.4 ± 4.7%
64 | O=C(/C=C/c1ccccc1)NC(NC(=S)Nc1cccc2cccnc12)C(Cl)(Cl)Cl (stereo not given) [Salubrinal] | 84.55 ± 0.26%
65 | O=C(Nc1ccccc1)N[C@@H]1C[C@@H](C(=O)O)Nc2cc(Cl)cc(Cl)c21 | 87.6 ± 1.1%
66 | O=C(c1ccc(Nc2nccc(-c3cc4ccccc4s3)n2)cc1)N1CCC(N2CCCC2)CC1 | 14.9 ± 0.68%
67 | CC[C@]1(O)C[C@H]2CN(CCc3c([nH]c4ccccc34)[C@@](C(=O)OC)(c3cc4c(cc3OC)N(C=O)[C@H]3[C@@](O)(C(=O)OC)[C@H](OC(C)=O)[C@]5(CC)C=CCN6CC[C@]43[C@@H]65)C2)C1 [Vincristine sulfate] | 68 ± 2.9%
68 | NC(=O)N1c2ccccc2CC(O)c2ccccc21 (stereo not given) [Licarbazepine] | 86.1 ± 1.1%
69 | CCN(CC)c1ccc(/C=N/NC(=O)c2ccc(O)cc2)cc1 | 86.7 ± 5.1%
70 | COCCOC(=O)C1=C(C)NC(C)=C(C(=O)OC/C=C/c2ccccc2)C1c1cccc([N+](=O)[O-])c1 (stereo not given) [Cilnidipine] | 85.8 ± 2.8%
